Test results from PubChem BioAssay AID1159580 (chemical genetic matrix, 2015).
About 2,000 (36%) of roughly 5,500 compounds were called active. Not shown: some 18% with an inconclusive outcome. Cut-off read from the data, not from the text of the source: active = normalized growth mostly below about 0.91 (no sharp cut-off); inconclusive = no clear call, values can overlap the other calls; inactive = mostly above about 0.92. This is one part of the list.

Test: chemical genetic growth profiling, strain panel (AID 1159580);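 note: tested at 20 µM; growth read once vehicle control cultures reached saturation at 30 °C; 1 = growth at the plate median or of vehicle wells; lower values mean less growth of the strain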
Conditions: growth OD

Measured: normalized growth

CC(C)(S)[C@@H](N)C(=O)O
inactive: S. cerevisiae deletion strains, locus YJR043C, strain POL32, active compounds read low 1 | S. cerevisiae deletion strains, locus YJR066W, strain TOR1, active compounds read low 0.952 | S. cerevisiae deletion strains, locus YKL009W, strain mrt4, active compounds read low 0.988 | S. cerevisiae deletion strains, locus YKL068W, active compounds read low 0.995 | S. cerevisiae deletion strains, locus YKL085W, strain MDH1 (second series), active compounds read low 0.993 | S. cerevisiae deletion strains, locus YKL085W, strain MDH1, active compounds read low 0.993 | S. cerevisiae deletion strains, locus YKL160W, strain elf1, active compounds read low 1.03 | S. cerevisiae deletion strains, locus YKL190W, strain CNB1, active compounds read low 0.999 | S. cerevisiae deletion strains, locus YKR001C, strain vps1, active compounds read low 0.988 | S. cerevisiae deletion strains, locus YKR026C, strain gcn3, active compounds read low 0.994 | S. cerevisiae deletion strains, locus YKR091W, strain srl3, active compounds read low 1 | S. cerevisiae deletion strains, locus YLL001W, strain dnm1, active compounds read low 1.02 | S. cerevisiae deletion strains, locus YLL026W, active compounds read low 1.01 | S. cerevisiae deletion strains, locus YLL041C, strain sdh2, active compounds read low 1 | S. cerevisiae deletion strains, locus YLR027C, strain aat2, active compounds read low 0.995 | S. cerevisiae deletion strains, locus YLR039C, strain RIC1, active compounds read low 1.02 | S. cerevisiae deletion strains, locus YLR058C, strain SHM2, active compounds read low 1.01 | S. cerevisiae deletion strains, locus YLR102C, strain apc9, active compounds read low 0.992 | S. cerevisiae deletion strains, locus YLR113W, strain HOG1, active compounds read low 0.99 | S. cerevisiae deletion strains, locus YLR221C, strain rsa3, active compounds read low 1 | S. cerevisiae deletion strains, locus YLR258W, strain gsy2, active compounds read low 1 | S. cerevisiae deletion strains, locus YLR262C, strain YPT6 (second series), active compounds read low 1.02 | S. cerevisiae deletion strains, locus YLR262C, strain YPT6, active compounds read low 1 | S. cerevisiae deletion strains, locus YLR268W, strain sec22, active compounds read low 0.969 | S. cerevisiae deletion strains, locus YLR320W, strain mms22, active compounds read low 1.04 | S. cerevisiae deletion strains, locus YLR330W, strain CHS5, active compounds read low 1.01 | S. cerevisiae deletion strains, locus YLR342W, strain FKS1 (second series), active compounds read low 1.03 | S. cerevisiae deletion strains, locus YLR342W, strain FKS1, active compounds read low 1.01 | S. cerevisiae deletion strains, locus YLR357W, strain rsc2, active compounds read low 1 | S. cerevisiae deletion strains, locus YLR370C, strain arc18, active compounds read low 1 | S. cerevisiae deletion strains, locus YLR371W, strain rom2, active compounds read low 0.994 | S. cerevisiae deletion strains, locus YLR384C, strain iki3, active compounds read low 0.993 | S. cerevisiae deletion strains, locus YLR418C, strain cdc73, active compounds read low 0.98 | S. cerevisiae deletion strains, locus YML016C, strain PPZ1, active compounds read low 1.02 | S. cerevisiae deletion strains, locus YML032C, strain rad52, active compounds read low 0.991 | S. cerevisiae deletion strains, locus YML120C, strain ndi1, active compounds read low 0.998 | S. cerevisiae deletion strains, locus YML124C, strain tub3, active compounds read low 0.994 | S. cerevisiae deletion strains, locus YMR058W, strain fet3, active compounds read low 1.01 | S. cerevisiae deletion strains, locus YMR078C, strain ctf18, active compounds read low 0.988 | S. cerevisiae deletion strains, locus YMR125W, strain sto1, active compounds read low 1 | S. cerevisiae deletion strains, locus YMR129W, active compounds read low 0.996 | S. cerevisiae deletion strains, locus YMR205C, strain PFK2, active compounds read low 1.04 | S. cerevisiae deletion strains, locus YMR223W, strain ubp8, active compounds read low 0.999 | S. cerevisiae deletion strains, locus YMR231W, strain pep5, active compounds read low 0.999 | S. cerevisiae deletion strains, locus YMR307W, strain GAS1, active compounds read low 1.01 | S. cerevisiae deletion strains, locus YNL067W, strain RPL9B, active compounds read low 0.993 | S. cerevisiae deletion strains, locus YNL071W, strain lat1, active compounds read low 1 | S. cerevisiae deletion strains, locus YNL183C, strain NPR1, active compounds read low 0.964 | S. cerevisiae deletion strains, locus YNL209W, strain ssb2, active compounds read low 0.997 | S. cerevisiae deletion strains, locus YNL233W, strain BNI4, active compounds read low 1.02 | S. cerevisiae deletion strains, locus YNL248C, strain rpa49, active compounds read low 1 | S. cerevisiae deletion strains, locus YNL250W, strain rad50, active compounds read low 0.985 | S. cerevisiae deletion strains, locus YNL271C, strain bni1, active compounds read low 0.988 | S. cerevisiae deletion strains, locus YNL298W, strain CLA4, active compounds read low 0.991 | S. cerevisiae deletion strains, locus YNL307C, strain MCK1, active compounds read low 0.992 | S. cerevisiae deletion strains, locus YNL322C, strain KRE1 (second series), active compounds read low 1.01 | S. cerevisiae deletion strains, locus YNR049C, strain mso1, active compounds read low 0.997 | S. cerevisiae deletion strains, locus YNR052C, strain pop2, active compounds read low 0.988 | S. cerevisiae deletion strains, locus YOL006C, strain TOP1, active compounds read low 1.08 | S. cerevisiae deletion strains, locus YOL012C, strain htz1 0.654 | S. cerevisiae deletion strains, locus YOL147C, strain pex11, active compounds read low 0.984 | S. cerevisiae deletion strains, locus YOR001W, strain rrp6, active compounds read low 0.989 | S. cerevisiae deletion strains, locus YOR061W, strain CKA2, active compounds read low 1.01 | S. cerevisiae deletion strains, locus YOR069W, strain VPS5, active compounds read low 1 | S. cerevisiae deletion strains, locus YOR070C, strain gyp1, active compounds read low 1.01 | S. cerevisiae deletion strains, locus YOR080W, strain dia2, active compounds read low 1 | S. cerevisiae deletion strains, locus YOR083W, strain WHI5, active compounds read low 1.04 | S. cerevisiae deletion strains, locus YOR106W, strain vam3, active compounds read low 1.03 | S. cerevisiae deletion strains, locus YOR136W, strain idh2, active compounds read low 0.994 | S. cerevisiae deletion strains, locus YOR144C, strain elg1, active compounds read low 0.992 | S. cerevisiae deletion strains, locus YOR184W, strain ser1, active compounds read low 1.01 | S. cerevisiae deletion strains, locus YOR231W, strain MKK1, active compounds read low 1.01 | S. cerevisiae deletion strains, locus YOR265W, strain rbl2, active compounds read low 1 | S. cerevisiae deletion strains, locus YOR270C, strain vph1, active compounds read low 0.989 | S. cerevisiae deletion strains, locus YOR290C, strain snf2, active compounds read low 1.04 | S. cerevisiae deletion strains, locus YOR316C, strain cot1, active compounds read low 0.993 | S. cerevisiae deletion strains, locus YPL051W, strain arl3, active compounds read low 1.02 | S. cerevisiae deletion strains, locus YPL078C, strain atp4, active compounds read low 1.01 | S. cerevisiae deletion strains, locus YPL106C, strain sse1, active compounds read low 1.03 | S. cerevisiae deletion strains, locus YPL240C, strain hsp82, active compounds read low 0.988 | S. cerevisiae deletion strains, locus YPL241C, strain CIN2, active compounds read low 1.01 | S. cerevisiae deletion strains, locus YPL256C, strain CLN2, active compounds read low 0.986 | S. cerevisiae deletion strains, locus YPR119W, strain clb2, active compounds read low 1 | S. cerevisiae deletion strains, locus YPR141C, strain kar3, active compounds read low 0.993 | S. cerevisiae deletion strains, locus YPR163C, strain tif3, active compounds read low 0.991 | S. cerevisiae deletion strains, locus YPR167C, strain met16, active compounds read low 0.991 | S. cerevisiae deletion strains, strain wtn01, active compounds read low 0.976 | S. cerevisiae strains, strain wild type, active compounds read low 1.01
